Out of some 360,000 compounds screened, about 6,000 (1.7%) were called active. Another 8% or so got no clear call; they are omitted. This excerpt belongs to a sample that is enriched for actives. A number with no mark means an inactive call. Calls follow the shape of the dose curve; as a rule, active = well fitted cell-killing curve with a large enough effect; inconclusive = small, poorly fitted or top-dose-only effect, or effect the other way; inactive = flat fitted curve, though single readings scatter.
Potency is read from the fitted curve at half-maximal effect.

The nature of the assay: qHTS for induction of synthetic lethality in tumor cells producing 2HG: qHTS for the HT-1080-NT fibrosarcoma cell line. Also: nearly all actives have a fitted effect of over 55% in size. To be noted: HT-1080-NT fibrosarcoma viability, CellTiter-Glo ATP luminescence, 48 h; series mostly up to 46.1 µM; activity, negative = less viability: at the top concentration. An excerpt:
Unbiased genomic sequencing for 22 glioma genomes found recurrent mutation of IDH1 on chromosome 2q33, a gene encoding the cytosolic isoform of IDH1 associated with the tricarboxylic acid cycle (TCA) that catalyzes the oxidative decarboxylation of isocitrate, yielding alpha-ketoglutarate and CO2 via NADP+ to NADPH conversion. Subsequent studies confirmed the recurrent IDH mutations in up to 70% of secondary gliomas and in 10% of AML cases. In addition, the somatic mutation of cancer-associated IDH1 is a point mutation resulting in various amino-acid substituents at Arginine132 (IDH1 R132), a key residue found in the enzyme's active site that when mutated, results in the loss-of-function in metabolizing isocitrate but confers a gain-of-function to produce the oncometabolite 2-hydroxyglutarate (2HG). This in effect defines IDH1 as an oncogene and provides an extraordinary opportunity to discover chemical probes against mutant IDH1 that may translate into much needed new therapies for glioma and AML patients.
This assay aims to perform a synthetic lethal screen for chemical probes specific for 2HG-producing tumor cells using matched paired cell lines (1) HT-1080-NT fibrosarcoma cell line that overproduces 2HG and (2) HT-1080-IDH1KD cell line which has IDH1 expression knocked-down. Desirable compounds are toxic to the NT fibrosarcoma cells but not to the IDH1KD cell line. The data in this AID corresponds to the results of the qHTS against the HT-1080-NT fibrosarcoma cell line.
[1] Dang L, Jin S, Su SM. IDH mutations in glioma and acute myeloid leukemia. Trends of Mol Med. 2010; 16(9): 387-97.
[2] Dang L et al. Cancer-associated IDH1 mutations produce 2-hydroxyglutarate. Nature. 2010; 465(7300):966.
NIH Molecular Libraries Probe Production Centers Network [MLPCN]
NIH Chemical Genomics Center [NCGC]
Assay Submitter (PI): Lenny Dang Ph.D., Agios Pharmaceuticals
Suspensions of trypsinized HT-1080-NT cells were dispensed into white, tissue culture-treated, solid 1536-well plates at 5uL/well (750 cells/well final concentration) in RPMI medium supplemented with 5% FBS. Plates were incubated at 37 degrees C for 2 hours, after which 23 nL of compounds or DMSO were delivered to each well using a pin tool. Plates were then incubated at 37 degrees C for an additional 48 hours. CellTiter-Glo viability reagent (Promega) was dispensed into wells (2.5uL/well) and incubated at room temperature for 10 minutes. The plates were measured on a PerkinElmer ViewLux plate reader for luminescent signal (clear filter, 1 sec exp). DMSO-treated control wells and media-only (no cells) control wells were used to normalize %Activity of identified toxic compounds; DMSO-treated wells corresponded to 0%Activity (100% viability), while media-only controls were used to normalize 100%Activity (0% viability).
Concentration-response curves were fitted to the signals arising from the resulting luminescence. The concentration-effect curves were then classified based on curve quality (r2), response magnitude and degree of measured activity, and compounds were subsequently categorized based on their curve class.
For orientation: qHTS replaces the single test concentration by a dilution series.
`CCc1nc2c(OCc3ccc(C(=O)OC)cc3)cccn2c1N(C)C(=O)C(C)C`: the “activity, negative = less viability” value was 20.3%.
As to `c1ccc2c(NC3C4CC5CC(C4)CC3C5)nc(N3CCOCC3)nc2c1` (centres undefined), the Potency is 14.6 µM (active).
Consider `OC(CNCC1CCCO1)Cn1c2ccc(Br)cc2c2cc(Br)ccc21` (centres undefined), for which the Potency was 20.6 µM (active).
On to `CCOC(=O)c1cc(-c2sc(NC(=O)c3ccccc3)nc2C)n(Cc2ccccc2)n1`, for which the “activity, negative = less viability” value is -27.9%.
The same measure, in the same setting: the value for `COc1ccc(CNC(=O)C(Cc2ccccc2)n2cccc2)cc1` (centres undefined) was 12.5%.
Take `O=C1NC(c2cccc(Cl)c2)Nc2ccccc21` (centres undefined): the Potency was 11.6 µM (active).
For the molecule `CCCNC(=O)C1(C)CCN1C(=O)Cc1ccc(-c2ccccc2)cc1` (centres undefined), the “activity, negative = less viability” value is 3.66%.
For `Cc1ccc(S(=O)(=O)N[C@H](CO)C(C)C)cc1`, the “activity, negative = less viability” value is 18.5%.
In the case of `N/C(=N/O)c1cccn1Cc1ccccc1[N+](=O)[O-]`, the “activity, negative = less viability” value was 10.5%.
For the molecule `Cn1nc(N)c2ncc(C(Cl)(Cl)Cl)nc21`, the “activity, negative = less viability” value is -11.6%.
On the same count and under the same terms, the value for `COc1ccc(NC(=O)c2c(C)oc3c2CCCC3)cc1` was 0.683%; that for `CCOC(=O)[C@]12CCCC=C1N(CCC1=CCCCC1)C(=O)[C@H](CC(=O)N1CCSCC1)C2` was 0%.
As to `CCCCCn1c(=O)[nH]c2cc(C(=O)NCCCN3CCCCC3C)ccc2c1=O` (centres undefined), the Potency is 23.1 µM (active).
Turning to `Cc1ccc(-c2nn(-c3ccccc3)cc2C(=O)NCCCN2CCCC2=O)cc1`, the “activity, negative = less viability” value is -5.81%.
Still for that read-out and setting: the value for `CC(=O)Nc1cnc(-c2ccc(O)cc2C)cn1` was 11.8%; that for `CC(=O)c1ccc(Nc2nc(C(N)c3ccccc3Cl)cs2)cc1` (centres undefined) was -21.8%.
Still for that read-out and setting: the value for `O=C(Nc1ccc(N2C(=O)c3cccc4cccc(c34)C2=O)cc1)c1ccc(N2CCCCC2)c([N+](=O)[O-])c1` was 4.35%.
`CO[C@@H]1CN(C)C(=O)c2cc(NC(=O)Nc3cc(F)ccc3F)ccc2OC[C@H](C)N(C(=O)c2ccccn2)C[C@@H]1C`: the “activity, negative = less viability” value was 2.75%.
For `CCC(c1nc2ccccc2[nH]1)n1c(=O)c(-c2cccs2)nc2ccccc21` (centres undefined), the “activity, negative = less viability” value is -22.6%.
As for `COc1ccc(CNC(=O)Cc2ccc(-c3ccccc3)cc2)cc1OC`, the Potency was 14.6 µM (active).
For `O=C(Cn1c(-c2cscn2)nc2ccccc21)Nc1ccc(Cl)cc1`, the “activity, negative = less viability” value was -23.1%.
Same read-out and setting: the value for `CCCCC(O)C1=C[N+](=O)CC=C1` (centres undefined) was 16%.
As for `CC1=C(C(=O)N2CCOCC2)CC(CC(=O)NCc2cccc3ccccc23)C(=O)N1CCC1=CCCCC1` (centres undefined), the “activity, negative = less viability” value is 2.57%.
On to `CC(=O)NC(c1ccccc1)c1nc(-c2ccccc2C)cs1` (centres undefined), for which the “activity, negative = less viability” value is 13.7%.
For `CSc1nnc(NC(=O)c2nc(S(=O)(=O)Cc3ccc(C)cc3)ncc2Cl)s1`, the Potency is 7.31 µM (active).
In the case of `COc1ccccc1-n1c(SCC(=O)Nc2cccc(C(=O)O)c2)nnc1-c1ccccc1O`, the “activity, negative = less viability” value was 12.6%.
Turning to `Cc1ccccc1N(C(=O)CNC(=O)c1cccs1)C(C(=O)NC1CCCC1)c1ccncc1` (centres undefined), the “activity, negative = less viability” value is 12.9%.
Same read-out and setting: the value for `CC(=O)C1=CCC(c2ccccc2)N(S(=O)(=O)c2ccc(C)cc2)C1` (centres undefined) was -20.9%; that for `O=S(=O)(O)c1nc2ccccc2n1Cc1ccc(Cl)cc1Cl` was -0.293%.
The same measure, in the same setting: the value for `COc1ccc(CC(NC(C)=O)C(=O)NC2CCN(C(=O)C3CC3)CC2)cc1OC` (centres undefined) was 21%; that for `COCOCCn1cc(CN2CCS(=O)(=O)N(Cc3ccc(-c4ccccc4)cc3)C(CC(C)C)C2=O)nn1` (centres undefined) was -10%.
Still for that read-out and setting: the value for `O=C(Nc1cccc2ccccc12)NC1CC1` was 0.702%.
With `CCC(C)N(C(=O)CSc1nnnn1-c1ccccc1OC)C1CCS(=O)(=O)C1` (centres undefined), the activity, negative = less viability was -3.07% [at 9.24 µM].
Still for that read-out and setting: the value for `COc1ccc(NC(=O)CN2C(=O)NC(C)(c3ccccc3)C2=O)cn1` (centres undefined) was 5.3%; that for `COc1ccc(OC)c(NC(=O)C2(C)CCN2C(=O)Cc2ccccc2)c1` (centres undefined) was 3%.
In the case of `COC(=O)[C@]12CCCCC=C1N(Cc1ccc(Cl)cc1Cl)C(=O)[C@H](CC(=O)NCc1cccc3ccccc13)C2`, the “activity, negative = less viability” value was -25.6%.
On the same count and under the same terms, the value for `Cc1ccc(OCC(=O)OC(C)CN(C)Cc2ccccc2)cc1` (centres undefined) was 1.64%.
On to `COc1ccc(-c2ccc(C(=O)NCCN3CCOCC3)c3occc23)c(C)c1`, for which the Potency is 16.4 µM (active).
For `O=C(CCl)Nc1cccc(CP(=O)(c2ccccc2)c2ccccc2)c1`, the Potency was 4.11 µM (active).
On to `CN(NS(=O)(=O)c1cccs1)c1ncc(C(F)(F)F)cc1Cl`, for which the “activity, negative = less viability” value was 6.3%.
On to `CC(C)OC(=O)c1ccc(NCc2cc(O)ccc2O)cc1Cl`, for which the Potency is 20.6 µM (active).
In the case of `CCOc1ccc(C(CC(=O)O)NC(=O)Cc2ccccc2)cc1OC` (centres undefined), the “activity, negative = less viability” value is 3.33%.
On the same count and under the same terms, the value for `O=[N+]([O-])c1ccc(CN2CC(N3CCC(c4ccccc4)CC3)CS2(=O)=O)cc1` (centres undefined) was 2.9%; that for `CN1CN(C)c2ccc([N+](=O)[O-])c3cccc1c23` was -4.95%.
For `O=C1COc2ccc(S(=O)(=O)Nc3ccc(OC(F)(F)F)cc3)cc2N1`, the “activity, negative = less viability” value is -5.86%.
Regarding `COc1ccc(CC(N)c2csc(NC(=O)NC(c3ccccc3)c3ccccc3)n2)cc1` (centres undefined), the Potency was 23.1 µM (active).
Turning to `COc1ccc(CN2C[C@H]3CON(C)[C@H]3C[C@H]2c2ccc(-c3cccc(F)c3)cc2)cc1`, the “activity, negative = less viability” value was -27.7%.
Turning to `CCNC(=S)Nc1ccc2c(c1)c(=O)n(C)n2Cc1ccc(Cl)cc1`, the “activity, negative = less viability” value was -1.44%.
Regarding `CC1(C(=O)Nc2cccc3c2CCCC3)CCN1C(=O)C1(c2ccccc2)CC1` (centres undefined), the “activity, negative = less viability” value was -21.9%.

The record behind these values is PubChem BioAssay AID686970 (National Center for Advancing Translational Sciences (NCATS), 2013).
